The text below walks through data of PubChem BioAssay AID504340 (NMMLSC, 2011).

Values joined by “and” are separate entries in the source; they are usually repeats but may differ in a detail not shown here. Equal entries are not always repeated. Values without a mark were called inactive. Active and inactive are the calls of the source.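 How the source made its calls: active means GFP response above 150% of the DMSO control; inconclusive means Under 70 cell events counted for a yeast strain; inactive means the rest.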

The nature of this assay: yeast TOR pathway CIT2-GFP reporter retest – flow cytometry, third cherry pick, single plex, confirmation (AID 504340).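 Further: median GFP fluorescence over all cells with no mother versus daughter split; sample signal as a ratio to the plate DMSO mean so 100% equals DMSO.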 The following applies: S. cerevisiae CIT2-GFP strain, 3 h, at 10 µM, stronger effect = higher value.

Consider `COc1cccc(N/C(C)=C/C(=O)c2ccc(Br)cc2)c1`, for which the GFP response vs DMSO was 104%.

On to `COc1ccccc1OCc1cc(C(=O)N2CCN(C)C(c3ccccc3)C2)no1` (centres undefined), for which the GFP response vs DMSO was 103%.

Regarding `COc1cccc2c(=O)c(C(=O)O)c[nH]c12`, the GFP response vs DMSO was 99.3%.

With `COc1ccccc1Nc1nc(NCCO)nc(N)c1[N+](=O)[O-]`, the GFP response vs DMSO was 111%.

In the case of `O=c1cc(C(F)(F)F)[nH]c2c(OC(F)(F)F)cccc12`, the GFP response vs DMSO was 107%.

Regarding `Nc1ccc(O)c2c1C(=O)c1ccccc1C2=O`, the GFP response vs DMSO was 107%.

Turning to `Cc1ccc(Nc2cc(=O)[nH]c(=O)[nH]2)cc1C`, the GFP response vs DMSO is 104%.

Turning to `COc1ccc(NC(=O)ON=C2c3ccccc3-c3ccccc32)cc1`, the GFP response vs DMSO was 109%.

`COc1cc(OC)cc(C(=O)Nc2ccc(-c3nc4ccccc4o3)cc2)c1`: the GFP response vs DMSO is 112%.

With `Nn1cnc2c(c1=O)C1(CCCCC1)Cc1ccccc1-2`, the GFP response vs DMSO was 129%.

For the compound `CC1=CN2C(=N)/C(=C/c3ccc(C)o3)C(=O)N=C2S1`, the GFP response vs DMSO was 112%.

Take `CNc1nc(C)c([N+](=O)[O-])c(Nc2ccc(OC)cc2)n1`: the GFP response vs DMSO was 97.7%.

`O=C(O)CCCCCNc1ncnc2ccc(Br)cc12`: the GFP response vs DMSO was 106%.

For `Cn1c(NCCO)nc2c(c1=O)C1(CCCCC1)Cc1ccccc1-2`, the GFP response vs DMSO is 116%.

Turning to `Cc1ccc(NN2C(=O)C=C(c3ccccc3)C2=O)cc1`, the GFP response vs DMSO is 151% (active).

For `CC(=O)CC(=O)Nc1ccc(C(N)=O)cc1`, the GFP response vs DMSO was 106%.

`C/C(=C\C(=O)c1ccc(Cl)cc1)Nc1ccc(Br)cc1`: the GFP response vs DMSO was 104%.

Regarding `CCc1c(C)nc2c(OC)cccc2c1Cl`, the GFP response vs DMSO is 97.7%.

Turning to `C[n+]1cccc2c(Br)ccc([O-])c21`, the GFP response vs DMSO was 97.7%.

For the compound `CCCC(=O)Nn1cnc2c(c1=O)C1(CCCC1)Cc1ccccc1-2`, the GFP response vs DMSO was 94.5%.

For `NC(=O)COc1cccc2cccnc12`, the GFP response vs DMSO is 104%.

As for `Cc1ccc(Nc2nc(N)[nH]c(=O)c2N=O)cc1`, the GFP response vs DMSO was 106%.

Consider `Nc1[nH]c(=O)nc(Nc2ccccc2)c1N=O`, for which the GFP response vs DMSO is 92.8%.

In the case of `COc1ccccc1-c1cc(C(F)(F)F)nc(S(=O)(=O)CCCC(=O)NC(C)C)n1`, the GFP response vs DMSO is 104% and 94.5%.

As to `CSc1ccccc1OCc1cc(C(=O)N2CCN(C)C(c3ccccc3)C2)no1` (centres undefined), the GFP response vs DMSO is 99.3%.

`Cc1cn2c(N)c(C=C3C=C(Cl)C(=O)C(Cl)=C3)c(=O)nc2s1`: the GFP response vs DMSO is 101%.

As for `Cn1cccc1C(=O)Nc1nc(-c2ccccn2)cs1`, the GFP response vs DMSO was 106%.

With `Cc1ccc2nc(-c3ccc(NC(=O)c4cccnc4)cc3)oc2c1`, the GFP response vs DMSO was 104%.

Turning to `O=C(O)c1ccc2cccnc2c1O`, the GFP response vs DMSO was 88%.

Regarding `FC(F)Oc1cccc2cccnc12`, the GFP response vs DMSO was 97.7%.

In the case of `COc1cc(=O)n(C)c2c(O)cccc12`, the GFP response vs DMSO is 92.8%.

On to `COc1ccc(OC)c(Nc2nc(NCCC(C)C)nc(N)c2[N+](=O)[O-])c1`, for which the GFP response vs DMSO was 103%.

In the case of `CNc1nc(N)c([N+](=O)[O-])c(Nc2cccc(Cl)c2)n1`, the GFP response vs DMSO was 480% (active).

In the case of `Cc1ccc(Nc2cc(=O)[nH]c(=O)[nH]2)cc1Cl`, the GFP response vs DMSO is 99.3%.

As to `CCN(CC)C(=O)Oc1ccnc2cc(Cl)ccc12`, the GFP response vs DMSO is 107%.

For `COc1cccc2c(O)cc(=O)n(C)c12`, the GFP response vs DMSO was 103%.

With `COc1ccc(OC)c2c(C)cc(C)nc12`, the GFP response vs DMSO is 99.3%.

In the case of `CCOC(=O)CS(=O)(=O)c1nc(-c2ccccc2)cc(C(F)(F)F)n1`, the GFP response vs DMSO is 111%.

For `O=C(Nc1nc(-c2ccccn2)cs1)c1ccccc1-n1cnnn1`, the GFP response vs DMSO is 103%.
